Source: PubChem BioAssay
This is a sample that favours compounds with a hit; in the whole collection about 1.9% have one here.
MsrA inhibitor: bovine MsrA enzyme inhibitors, primary screen, biochemical, absorbance, HTS; Methionine sulfoxide reductase A (Bos taurus); purified bovine MsrA, absorbance read-out; inhibition, % at 15.5 µM; hit rate 0.75% among 360,000; AID 651718, 2012
bovine MsrA act: bovine MsrA enzyme activators, primary screen, biochemical, absorbance, HTS; Methionine sulfoxide reductase A (Bos taurus); purified bovine MsrA, absorbance read-out; activation, % at 10.6 µM; hit rate 0.3% among 360,000; in the data active = activation above about 7.5%
PLC-beta3 inh: human PLC-beta3 inhibitors, primary screen, biochemical, fluorescence | Purified PLC-beta3, fluorogenic substrate | hit rate 0.18% among 370,000 | inhibition, % at 12.2 µM; in the data active = inhibition above about 11%
PLC-gamma1 inh: PLC-gamma1 enzyme inhibitors, primary screen, biochemical, fluorescence, purified enzyme | fluorogenic substrate | inhibition, % at 12.2 µM | hit rate 0.84% among 370,000 | AID 720700, 2013; in the data active = inhibition above about 9.5%
Target sequence (P19174 whole entry, looked up): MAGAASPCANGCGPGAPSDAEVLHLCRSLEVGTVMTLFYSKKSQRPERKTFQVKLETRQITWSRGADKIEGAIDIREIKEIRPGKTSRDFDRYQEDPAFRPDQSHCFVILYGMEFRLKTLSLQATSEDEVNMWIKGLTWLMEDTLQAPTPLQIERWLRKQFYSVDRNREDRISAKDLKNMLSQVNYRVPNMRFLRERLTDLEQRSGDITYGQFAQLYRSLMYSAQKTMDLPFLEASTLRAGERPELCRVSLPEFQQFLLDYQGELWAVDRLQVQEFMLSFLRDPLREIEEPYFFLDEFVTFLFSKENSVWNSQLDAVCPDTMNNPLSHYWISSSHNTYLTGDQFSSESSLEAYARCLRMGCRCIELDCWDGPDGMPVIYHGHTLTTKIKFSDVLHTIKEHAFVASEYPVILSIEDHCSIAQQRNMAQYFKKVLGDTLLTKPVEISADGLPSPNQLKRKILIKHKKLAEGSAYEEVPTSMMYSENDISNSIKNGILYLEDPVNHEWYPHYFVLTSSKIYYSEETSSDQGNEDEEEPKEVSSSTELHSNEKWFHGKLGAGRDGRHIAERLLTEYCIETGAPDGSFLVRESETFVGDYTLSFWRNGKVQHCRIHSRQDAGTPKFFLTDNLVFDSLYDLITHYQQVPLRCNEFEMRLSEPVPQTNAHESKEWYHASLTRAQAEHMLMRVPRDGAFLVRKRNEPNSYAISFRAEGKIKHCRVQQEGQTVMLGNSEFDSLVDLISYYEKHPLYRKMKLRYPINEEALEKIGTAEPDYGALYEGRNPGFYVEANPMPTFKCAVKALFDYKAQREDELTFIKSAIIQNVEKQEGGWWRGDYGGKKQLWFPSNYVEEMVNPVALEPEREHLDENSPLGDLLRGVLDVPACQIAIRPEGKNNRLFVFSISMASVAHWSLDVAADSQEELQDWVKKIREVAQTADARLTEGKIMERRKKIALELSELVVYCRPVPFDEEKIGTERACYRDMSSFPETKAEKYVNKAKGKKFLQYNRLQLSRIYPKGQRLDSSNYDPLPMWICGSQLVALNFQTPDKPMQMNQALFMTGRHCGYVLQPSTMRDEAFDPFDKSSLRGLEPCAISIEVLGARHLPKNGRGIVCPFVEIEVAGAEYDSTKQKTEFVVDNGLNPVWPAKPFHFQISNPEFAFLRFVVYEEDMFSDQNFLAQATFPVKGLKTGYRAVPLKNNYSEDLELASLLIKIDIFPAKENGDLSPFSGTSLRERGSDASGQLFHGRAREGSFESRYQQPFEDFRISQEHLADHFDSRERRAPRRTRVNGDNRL
MsrA inh confirm: bovine MsrA inhibitors, retest, confirmation, biochemical, absorbance, HTS; AID 651822, 2012; hit rate 41% among 2,300; purified bovine MsrA, absorbance read-out; inhibition, % at 15.5 µM; shares compounds with MsrA inhibitor;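 also: coupled to thioredoxin reductase with NADPH and selenocystamine and DMSO as substrate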
Numbers stand for hits; 0 = inactive; - = no result shown. Rule as the data show it, unless noted: active = inhibition above about 4.5%; inactive = the rest.

SMILES | MsrA inhibitor | bovine MsrA act | PLC-beta3 inh | PLC-gamma1 inh | MsrA inh confirm
CN(C)c1ccc(/C=N/Nc2cccc(C(=O)O)c2)cc1 | 5.1 | 0 | 0 | 0 | 0
COc1cc(/C=N/NC(=S)NCCN2CCOCC2)cc(OC)c1O | 5.2 | 0 | 0 | 0 | 5.7
O=C(NCCc1c[nH]c2ccccc12)OCc1cn(Cc2ccccc2Cl)nn1 | - | - | 0 | 0 | -
COc1ccc2cc3cc(C(=O)NCc4cccnc4)oc3nc2c1 | 5.6 | 0 | 0 | 0 | 0
CC(C)(C)c1ccc(-c2nnc(SCC(=O)c3ccc([N+](=O)[O-])cc3)n2-c2ccc(Cl)cc2)cc1 | - | - | 0 | 0 | -
O=C(O)Cc1sc(Nc2ccccc2)nc1-c1cccs1 | 4.9 | 0 | 0 | 0 | 0
COc1ccc(-c2cc(=O)oc3c(C)c(OC(C)C(C)=O)ccc23)cc1 (stereo unspecified) | 22 | 0 | 0 | 0 | 16
O=C1C=C(c2ccccc2Oc2ccccc2)C[C@@H](c2ccc3c(c2)OCO3)C1 | 0 | 0 | 0 | 0 | -
O=C(NCCc1ccccc1)C1CCCN1S(=O)(=O)c1ccccc1 (stereo unspecified) | 0 | 0 | 0 | 0 | -
C=CCN=C1NC(CCc2ccccc2)C(C(=O)OC)=C(C)N1Cc1cccc(C(F)(F)F)c1 (stereo unspecified) | 0 | - | 0 | 0 | -
O=[N+]([O-])c1ccc2c(c1)CO[C@]21O[C@H](CCO)C[C@H](O)[C@H]1O | 0 | - | 0 | 0 | -
O=C(Cc1cc(=O)[nH][nH]1)N/N=C/c1ccccc1C(F)(F)F | - | - | 0 | 0 | -
COc1cc(/C=C2/NC(=O)N(Cc3ccccc3F)C2=O)cc(OC)c1O | 5.0 | 0 | 0 | 0 | 0
CC(=O)N1C[C@@H](CO)[C@@H]2C[C@H]1c1ccccc1N2C | 0 | - | 0 | 0 | -
Cc1ccc(-c2csc3nc(C)n(-n4c(C)ccc4C)c(=O)c23)o1 | 15 | 0 | 0 | 0 | 12
Clc1ccccc1/C=C/C=N/Nc1nc(N2CCOCC2)nc(N2CCOCC2)n1 | 5.3 | 0 | 0 | 0 | 0
C#CCNC(=O)C[C@H]1C[C@@]2(C(=O)OCC)CCCC3=C2N(CCC3)C1=O | - | - | 0 | 0 | -
Cc1ccc(N=C2C(=O)Nc3ccccc32)cc1 | 0 | 0 | 0 | 0 | -
CCOC(=O)[C@]12CCCCC/C=C\1N(CCc1ccc(Cl)cc1)C(=O)[C@H]2CC(=O)NCc1ccc(OC)c(OC)c1 | - | - | 0 | 0 | -
O=C(Nc1nc(-c2nc3ccccc3s2)cs1)c1ccc(S(=O)(=O)N2CCOCC2)cc1 | 5.0 | 0 | 0 | 0 | 0
O=C(COC(=O)CCc1nc2ccccc2s1)Nc1ccc(S(=O)(=O)N2CCOCC2)cc1 | 0 | 0 | 0 | 0 | -
CC(=O)Oc1ccc2c(=O)c(/C=N/c3cc(=O)[nH]c(=S)[nH]3)coc2c1 | 5.5 | 0 | 0 | 0 | 0
CCOC(=O)[C@]12CCCCC/C=C\1N(CCc1ccc(Cl)cc1)C(=O)[C@H]2CC(=O)N1CCCCC1 | - | - | 0 | 0 | -
CCCCCCCCN1C(=O)[C@@H](CC(=O)N2CCSCC2)C[C@@]2(C(=O)OC)C1=C[C@H](C(C)(C)C)O[C@@H]2C | 0 | - | 0 | 0 | -
COc1ccc(/C(C)=N\Nc2nc(-c3ccc(Cl)cc3)cc(C(F)(F)F)n2)cc1OC | 0 | 0 | 0 | 0 | -
SMILES | MsrA inhibitor | bovine MsrA act | PLC-beta3 inh | PLC-gamma1 inh | MsrA inh confirm
C[C@]12Cc3ccccc3C1CC1=N[C@@H](C3CCCCC3)O[C@@]13C[C@@H]2C(=O)N3C1CCN(Cc2ccccc2)CC1 (stereo partly specified) | 0 | - | 0 | 0 | -
Cc1cc(=O)[nH]c2c(C)cc(S(=O)(=O)Nc3ccc(O)cc3)cc12 | 9.2 | 0 | 0 | 0 | 4.7
COc1ccc(-c2nn(-c3ccccc3)cc2C2CC(c3cccs3)=NN2C(=O)CCC(=O)O)cc1 (stereo unspecified) | 0 | 0 | 0 | 0 | -
COc1cc(C=NNC(=O)c2ccc(NS(=O)(=O)c3cccs3)cc2)cc(Br)c1O | 5.6 | 0 | 0 | 0 | 6.0
CC(=O)Nc1ccc(C=NNC(=O)c2ccc(NS(=O)(=O)c3cccs3)cc2)cc1 | 4.8 | 0 | 0 | 0 | 7.1
C=CC[C@]12C[C@@]3(O[C@H](c4ccccn4)N=C3C[C@H](c3ccc(OC)cc3)[C@H]1C)N(C1CCN(Cc3ccccc3)CC1)C2=O | 0 | - | 0 | 0 | -
Cc1nc2c(o1)C(=O)c1ccccc1C2=Nc1ccccc1 | 8.9 | 0 | 0 | 0 | 15
O=C(CCNC(=O)c1ccco1)Nc1ccc(F)c(Cl)c1 | 0 | 0 | 0 | 0 | -
N/C(=N\N=C\c1ccco1)SC1CC(=O)N(c2ccc(C(=O)O)cc2)C1=O (stereo unspecified) | 0 | 0 | 0 | 0 | -
COc1ccc(/C=C/C(=O)Nc2ccc3nc4n(c(=O)c3c2)CCCC4)cc1 | 0 | 0 | 0 | 0 | -
O=C(Nc1cccc([N+](=O)[O-])c1)NC1CCCCN(Cc2cccc(Cl)c2)C1=O (stereo unspecified) | - | - | 0 | 0 | -
COc1cc2c(cc1[N+](=O)[O-])n(C(C)C)c(=O)n2C(C)C | 8.7 | 0 | 0 | 0 | 6.3
